From PubChem BioAssay (NCATS) come the findings set out here.

Molecules are shown by their SMILES. Inconclusive results are not listed. Where a call stands in place of a potency, no number is given. Activity calls are given as the source filed them. Calls follow the shape of the dose curve; as a rule, active = well fitted inhibition curve with a large enough effect; inconclusive = small, poorly fitted or top-dose-only effect; inactive = no such curve, though single readings can be large or run the other way.

The first test in a line: qHTS assay for measurement of the activity of small molecule inhibitors on Zika virus induced Caspase-3 activity in human iPSC derived neural progenitor cells (hNPCs) (AID 1224857). Also: nearly all actives have a fitted effect of over 65% in size. Particulars: hNPCs ZIKV-induced caspase-3/7, Caspase-Glo luminescence, 6 h; series mostly up to 45.7 µM; activity change, negative = inhibition: at the top concentration. In a few lines:
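Quantitative HTS format: human iPSC neural progenitors, 1 h compound pretreatment, ZIKV 2 FFU/cell for 6 h at 37 C. Percent inhibition derived from luminescent caspase-3/7 signal between uninfected and infected controls.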
For `CC1(C)[C@H](C(=O)O)N2C(=O)C[C@H]2S1(=O)=O`, the Potency entry was “inactive”.

Take `COc1nc(N)nc2c1ncn2[C@@H]1O[C@H](CO)[C@@H](O)[C@@H]1O`: the Potency entry was “inactive”.

Regarding `CCN1CCCC1CNC(=O)c1cc(S(N)(=O)=O)ccc1OC` (centres undefined), the Potency result is “inactive”.

As to `CC(C)OC(=O)C(C(=O)OC(C)C)=C1SC=CS1`, the Potency entry was “inactive”.

In the case of `O[C@@H](CNC[C@H](O)[C@H]1CCc2cc(F)ccc2O1)[C@@H]1CCc2cc(F)ccc2O1`, the Potency entry is “inactive”.

With `CO[C@@H]1[C@@H](OC(N)=O)[C@@H](O)[C@H](Oc2ccc3c(O)c(NC(=O)c4ccc(O)c(CC=C(C)C)c4)c(=O)oc3c2C)OC1(C)C`, the Potency entry is “inactive”.

As to `O=C(NCC1CN(c2ccc(N3CCOCC3=O)cc2)C(=O)O1)c1ccc(Cl)s1` (centres undefined), the Potency entry was “inactive”.

The next test in a line: qHTS assay for measurement of the activity of small molecule inhibitors on Zika virus induced Caspase-3 activity in human astrocytoma cells (AID 1224859). Particulars: SNB-19 ZIKV-induced caspase-3/7, luminescence, 6 h; series mostly up to 45.7 µM; activity change, negative = inhibition: at the top concentration. The essentials: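 Readout is luminescence from Caspase-Glo 3/7 added after a 6 h ZIKV infection (2 FFU/cell) of compound-pretreated (1 h) SNB-19 cells; data expressed as % inhibition versus uninfected and infected wells.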
With `CNCC[C@H](Oc1cccc2ccccc12)c1cccs1`, the Potency result was “inactive”.

Turning to `NC(=O)c1cccc(N)c1`, the Potency result is “inactive”.

Consider `N=C(N)c1ccc(OCCCCCOc2ccc(C(=N)N)cc2)cc1`, for which the Potency entry is “inactive”.

As for `CC(C(=O)O)c1ccc2c(c1)CC(=O)c1ccccc1S2` (centres undefined), the Potency entry is “inactive”.

Consider `CC(C)OC(=O)OCOP(=O)(CO[C@H](C)Cn1cnc2c(N)ncnc21)OCOC(=O)OC(C)C`, for which the Potency entry is “inactive”.

With `CC1(C)[C@H](C(=O)O)N2C(=O)C[C@H]2S1(=O)=O`, the Potency entry is “inactive”.

Turning to `CCc1cc(C(N)=S)ccn1`, the Potency result was “inactive”.

Turning to `C[C@@H]1CN(c2c(F)c(N)c3c(=O)c(C(=O)O)cn(C4CC4)c3c2F)C[C@H](C)N1`, the Potency entry is “inactive”.

For the compound `S=P(N1CC1)(N1CC1)N1CC1`, the Potency entry was “inactive”.

As to `COc1nc(N)nc2c1ncn2[C@@H]1O[C@H](CO)[C@@H](O)[C@@H]1O`, the Potency entry was “inactive”.

Consider `CCCCCCNC(=O)n1cc(F)c(=O)[nH]c1=O`, for which the Potency result was “inactive”.

Take `CCN1CCCC1CNC(=O)c1cc(S(N)(=O)=O)ccc1OC` (centres undefined): the Potency entry is “inactive”.

Take `CC[C@H](C)C(=O)O[C@H]1C[C@@H](C)C=C2C=C[C@H](C)[C@H](CC[C@@H]3C[C@@H](O)CC(=O)O3)[C@H]21`: the Potency entry was “inactive”.

As for `COc1ccc(-c2ccc3cc(C(=O)O)ccc3c2)cc1C12CC3CC(CC(C3)C1)C2`, the Potency entry is “inactive”.

`CCOC(=O)c1ccc(C#Cc2ccc3c(c2)C(C)(C)CCS3)nc1`: the Potency result is “inactive”.

On to `CC(C)OC(=O)C(C(=O)OC(C)C)=C1SC=CS1`, for which the Potency result was “inactive”.

In the case of `CNC1CCCN(c2c(F)cc3c(=O)c(C(=O)O)cn(C4CC4)c3c2OC)C1` (centres undefined), the Potency entry is “inactive”.

For the compound `O[C@@H](CNC[C@H](O)[C@H]1CCc2cc(F)ccc2O1)[C@@H]1CCc2cc(F)ccc2O1`, the Potency entry is “inactive”.

For `CN(C)CCc1c[nH]c2ccc(C[C@H]3COC(=O)N3)cc12`, the Potency entry was “inactive”.

Consider `COc1ncnc(NS(=O)(=O)c2ccc(N)cc2)c1OC`, for which the Potency result was “inactive”.

As to `CO[C@@]12[C@H](COC(N)=O)C3=C(C(=O)C(C)=C(N)C3=O)N1C[C@@H]1N[C@@H]12`, the Potency result was “inactive”.

For the compound `CO[C@@H]1[C@@H](OC(N)=O)[C@@H](O)[C@H](Oc2ccc3c(O)c(NC(=O)c4ccc(O)c(CC=C(C)C)c4)c(=O)oc3c2C)OC1(C)C`, the Potency result is “inactive”.

With `Cc1ncc([N+](=O)[O-])n1CCO`, the Potency entry was “inactive”.

Consider `CC(C)Cn1cnc2c(N)nc3ccccc3c21`, for which the Potency entry was “inactive”.

Regarding `O=C(O)CSCC(=O)NC1CCSC1=O` (centres undefined), the Potency entry was “inactive”.

In the case of `Cc1onc(-c2ccccc2Cl)c1C(=O)N[C@@H]1C(=O)N2[C@@H]1SC(C)(C)[C@@H]2C(=O)O`, the Potency entry is “inactive”.

Consider `CC1=CC(=O)c2ccccc2C1=O`, for which the Potency entry was “inactive”.

Regarding `CC(C)(Sc1cc(C(C)(C)C)c(O)c(C(C)(C)C)c1)Sc1cc(C(C)(C)C)c(O)c(C(C)(C)C)c1`, the Potency result is “inactive”.

For the compound `NS(=O)(=O)c1cc2c(cc1Cl)NC(C(Cl)Cl)NS2(=O)=O` (centres undefined), the Potency entry is “inactive”.

`C[C@]12C=CC(=O)C=C1CC[C@@H]1[C@@H]2C(=O)C[C@@]2(C)[C@H]1CC[C@]2(O)C(=O)CO`: the Potency entry was “inactive”.

Take `COc1cc(NCc2ccc3nc(N)nc(N)c3c2C)cc(OC)c1OC`: the Potency entry was “inactive”.

Regarding `O=C(NCC1CN(c2ccc(N3CCOCC3=O)cc2)C(=O)O1)c1ccc(Cl)s1` (centres undefined), the Potency result was “inactive”.

In the case of `CC(=O)[C@H]1CC[C@H]2[C@@H]3CCC4=CC(=O)CC[C@]4(C)[C@H]3CC[C@]12C`, the Potency result is “inactive”.

On to `Cc1nnc(NS(=O)(=O)c2ccc(N)cc2)s1`, for which the Potency result was “inactive”.

In the case of `C[C@@H](NCCCc1cccc(C(F)(F)F)c1)c1cccc2ccccc12`, the Potency result was “inactive”.

Turning to `COC(c1ccccc1)(c1ccccc1)[C@H](Oc1nc(C)cc(C)n1)C(=O)O`, the Potency entry is “inactive”.

As for `COc1cc(NS(=O)(=O)c2ccc(N)cc2)nc(OC)n1`, the Potency result was “inactive”.

The next test can be described thus: qHTS Screen of the MIPE 4.0 Collection Against Ewings Sarcoma (RDES) (AID 1259252). Also: nearly all actives have a fitted effect of over 35% in size. Also: potency is read from the fitted curve at half-maximal effect. Particulars: RD-ES Ewing sarcoma viability, CellTiter-Glo, 48 h; series mostly up to 45.8 µM; viability (percent of control): at the top concentration. The essentials:
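Here, cells in 5% FBS RPMI were exposed for two days (48 h) to compound dilutions added four hours after plating. ATP-based CellTiter-Glo luminescence measured viability, normalized to vehicle and no-cell blanks.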
`CNCC[C@H](Oc1cccc2ccccc12)c1cccs1`: the Potency was 2.35 µM (active).

As to `N=C(N)c1ccc(OCCCCCOc2ccc(C(=N)N)cc2)cc1`, the Potency was 18.7 µM (active).

`CC(C(=O)O)c1ccc2c(c1)CC(=O)c1ccccc1S2` (centres undefined): the “viability (percent of control)” value is 108% (inactive).

As to `CC(C)OC(=O)OCOP(=O)(CO[C@H](C)Cn1cnc2c(N)ncnc21)OCOC(=O)OC(C)C`, the “viability (percent of control)” value is 97.7% (inactive).

As to `CCc1cc(C(N)=S)ccn1`, the “viability (percent of control)” value is 113% (inactive).

As to `C[C@@H]1CN(c2c(F)c(N)c3c(=O)c(C(=O)O)cn(C4CC4)c3c2F)C[C@H](C)N1`, the “viability (percent of control)” value was 128% [at 23.2 µM] (inactive).

For the compound `COc1nc(N)nc2c1ncn2[C@@H]1O[C@H](CO)[C@@H](O)[C@@H]1O`, the Potency was 20.9 µM (active).

Consider `CCCCCCNC(=O)n1cc(F)c(=O)[nH]c1=O`, for which the Potency was 13.2 µM (active).

On to `CC[C@H](C)C(=O)O[C@H]1C[C@@H](C)C=C2C=C[C@H](C)[C@H](CC[C@@H]3C[C@@H](O)CC(=O)O3)[C@H]21`, for which the Potency was 18.7 µM (active).

Turning to `CCOC(=O)c1ccc(C#Cc2ccc3c(c2)C(C)(C)CCS3)nc1`, the “viability (percent of control)” value was 117% (inactive).

On to `CC(C)OC(=O)C(C(=O)OC(C)C)=C1SC=CS1`, for which the “viability (percent of control)” value is 122% (inactive).

Turning to `CNC1CCCN(c2c(F)cc3c(=O)c(C(=O)O)cn(C4CC4)c3c2OC)C1` (centres undefined), the Potency was 14.8 µM (active).

Turning to `CN(C)CCc1c[nH]c2ccc(C[C@H]3COC(=O)N3)cc12`, the “viability (percent of control)” value is 116% (inactive).

As for `COc1ncnc(NS(=O)(=O)c2ccc(N)cc2)c1OC`, the “viability (percent of control)” value was 93.1% (inactive).

With `CO[C@@]12[C@H](COC(N)=O)C3=C(C(=O)C(C)=C(N)C3=O)N1C[C@@H]1N[C@@H]12`, the Potency was 0.0332 µM (active).

Take `CO[C@@H]1[C@@H](OC(N)=O)[C@@H](O)[C@H](Oc2ccc3c(O)c(NC(=O)c4ccc(O)c(CC=C(C)C)c4)c(=O)oc3c2C)OC1(C)C`: the Potency was 5.9 µM (active).

As for `Cc1ncc([N+](=O)[O-])n1CCO`, the “viability (percent of control)” value was 114% (inactive).

For `CC(C)Cn1cnc2c(N)nc3ccccc3c21`, the Potency was 16.6 µM (active).

As for `O=C(O)CSCC(=O)NC1CCSC1=O` (centres undefined), the “viability (percent of control)” value is 134% (inactive).

Consider `Cc1onc(-c2ccccc2Cl)c1C(=O)N[C@@H]1C(=O)N2[C@@H]1SC(C)(C)[C@@H]2C(=O)O`, for which the “viability (percent of control)” value is 124% (inactive).

On to `CC(C)(Sc1cc(C(C)(C)C)c(O)c(C(C)(C)C)c1)Sc1cc(C(C)(C)C)c(O)c(C(C)(C)C)c1`, for which the Potency is 2.96 µM (active).

In the case of `NS(=O)(=O)c1cc2c(cc1Cl)NC(C(Cl)Cl)NS2(=O)=O` (centres undefined), the “viability (percent of control)” value is 122% (inactive).

For the compound `CC(=O)[C@H]1CC[C@H]2[C@@H]3CCC4=CC(=O)CC[C@]4(C)[C@H]3CC[C@]12C`, the Potency was 3.32 µM (active).

Regarding `Cc1nnc(NS(=O)(=O)c2ccc(N)cc2)s1`, the Potency is 14.8 µM (active).

On to `C[C@@H](NCCCc1cccc(C(F)(F)F)c1)c1cccc2ccccc12`, for which the “viability (percent of control)” value was 114% (inactive).
